# Laboratory results reported in PubChem BioAssay.
# How the values were obtained:
# [1] = test system: Human papillomavirus type 1a protein E7 (residues 44-93); assay: small molecules binding HPV E7 44-93 – biochemical, small-molecule microarray, residues 44-93, 635 nm fluorescence, primary screen (AID 1108); conditions: fluorescence 635 nm, higher = more signal;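 further: E7 fragment applied at 1 µg/mL in TBST for 1 h at 4 C; score combines spot fluorescence with its signal to noise ratio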
# [2] = hepatitis C replication reporter changes, two-sided – Huh7 cells, luciferase reporter, HCV replication inhibitor project, primary screen (AID 1109); conditions: Huh7 HCV replicon luciferase reporter, 48 h; higher = more signal;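 further: huh7 hepatoma cells harbouring a luciferase neomycin HCV replicon reporter; luciferase luminescence as measure of HCV replicon replication; test concentration not given here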
# [3] = molecular target: Left-right determination factor 2 (Homo sapiens) (UniProt O00292); assay: small molecules binding LEFTY2 protein – biochemical, small-molecule microarray, 635 nm fluorescence scan, primary screen (AID 1110); conditions: higher = more signal
# Left-right determination factor 2 (Homo sapiens), sequence (O00292 whole entry, looked up): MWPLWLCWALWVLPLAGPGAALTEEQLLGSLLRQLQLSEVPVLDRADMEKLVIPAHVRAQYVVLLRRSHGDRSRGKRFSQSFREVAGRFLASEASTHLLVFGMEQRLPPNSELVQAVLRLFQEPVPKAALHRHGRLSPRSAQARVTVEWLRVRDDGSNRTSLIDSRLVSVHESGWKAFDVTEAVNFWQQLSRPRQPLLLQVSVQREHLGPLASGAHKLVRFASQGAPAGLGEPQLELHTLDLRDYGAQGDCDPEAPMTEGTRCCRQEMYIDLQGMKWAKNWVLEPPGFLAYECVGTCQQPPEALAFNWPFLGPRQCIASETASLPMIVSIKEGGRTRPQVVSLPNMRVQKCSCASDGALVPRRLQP
# [4] = molecular target: Calmodulin-1 (Homo sapiens) (UniProt P0DP23); assay: small molecules binding calmodulin-1 with EGTA – biochemical, small-molecule microarray, Cy5-labelled CALM1, profiling panel (AID 1111); conditions: Cy5-CALM1 binding fluorescence, higher = more signal;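 further: labelled calmodulin applied in Tris saline Tween buffer holding calcium plus EGTA and DTT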
# [5] = molecular target: Calmodulin-1 (Homo sapiens) (UniProt P0DP23); assay: small molecules binding Ca-loaded calmodulin-1 – biochemical, small-molecule microarray, Cy5-labelled CALM1, plus calcium, artefact control for SMM control-protein annotation, profiling panel (AID 1112); conditions: Cy5-CALM1 binding fluorescence, higher = more signal;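 further: score merges spot fluorescence with signal to noise from triplicate slides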
# [6] = probe aWnt5a binding to arrayed compounds – biochemical, biotinylated probe, 635/667 nm fluorescence, primary screen (AID 1113); conditions: small-molecule microarray, higher = more signal;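 further: score merges 667 nm fluorescence intensity with signal-to-noise per printed feature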
# [7] = probe aShh binding to arrayed compounds – biochemical, biotinylated probe, 635/667 nm fluorescence, primary screen (AID 1114); conditions: small-molecule microarray, higher = more signal;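 further: probe is biotin-labelled aShh protein from a stem cell growth factor screen; measures binding of labelled protein to compounds printed on the slide; score merges feature fluorescence at 667 nm with signal-to-noise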
# [8] = probe aNog binding to arrayed compounds – biochemical, biotinylated probe, 635/667 nm fluorescence, primary screen (AID 1115); conditions: small-molecule microarray, higher = more signal;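 further: probe is biotinylated aNog protein used at 0.15 µg/mL for 1 h at 4 C; z-score combines 667 nm fluorescence of each spot with its signal to noise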
# [9] = molecular target: Torsin-1A-interacting protein 1 (Homo sapiens) (UniProt Q5JTV8); assay: compound microarray binding of lysate hLAP1 – cell lysate, small-molecule microarray, COS7 lysate, 635/667 nm fluorescence, primary screen (AID 1116); conditions: 635 nm fluorescence, higher = more signal
# Torsin-1A-interacting protein 1 (Homo sapiens), sequence (Q5JTV8 whole entry, looked up): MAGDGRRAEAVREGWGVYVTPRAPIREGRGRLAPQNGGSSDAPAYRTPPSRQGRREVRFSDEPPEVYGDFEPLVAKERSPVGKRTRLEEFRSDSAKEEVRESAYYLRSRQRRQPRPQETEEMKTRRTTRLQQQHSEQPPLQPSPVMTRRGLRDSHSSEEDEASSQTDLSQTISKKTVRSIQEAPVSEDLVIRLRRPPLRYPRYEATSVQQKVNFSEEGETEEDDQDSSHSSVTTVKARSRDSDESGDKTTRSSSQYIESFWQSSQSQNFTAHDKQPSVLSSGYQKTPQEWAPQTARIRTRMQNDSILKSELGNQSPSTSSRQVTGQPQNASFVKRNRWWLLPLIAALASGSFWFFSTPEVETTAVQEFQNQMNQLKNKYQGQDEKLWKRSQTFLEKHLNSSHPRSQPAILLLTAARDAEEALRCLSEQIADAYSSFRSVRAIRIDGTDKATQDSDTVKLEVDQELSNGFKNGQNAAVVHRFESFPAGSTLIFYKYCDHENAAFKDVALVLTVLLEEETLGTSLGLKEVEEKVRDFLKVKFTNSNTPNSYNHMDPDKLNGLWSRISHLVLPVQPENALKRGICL
# [10] = molecular target: Alpha-bungarotoxin (Bungarus multicinctus) (UniProt P60615); assay: compounds binding labelled alpha-BTX control protein – biochemical, small-molecule microarray, Alexa647 label, 635/667 nm fluorescence, artefact control for SMM control protein annotation, profiling panel (AID 1117); conditions: alpha-BTX-A647 binding fluorescence, higher = more signal
# Alpha-bungarotoxin (Bungarus multicinctus), sequence (P60615 whole entry, looked up): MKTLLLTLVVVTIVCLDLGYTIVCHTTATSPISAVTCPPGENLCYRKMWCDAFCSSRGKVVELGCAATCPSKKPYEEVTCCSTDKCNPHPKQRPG
SMILES,composite z-score [1],z-score [2],composite z-score [3],composite z-score [4],composite z-score [5],composite z-score [6],composite z-score [7],composite z-score [8],composite z-score [9],composite z-score [10]
COC(=O)[C@@]1(Cc2ccc(OC)cc2)[C@H]2c3cc(C(=O)N4CCCC4)n(CCc4c[nH]c5ccc(O)cc45)c3C[C@H]2CN1C(=O)c1ccccc1,1.39,-1.51,0.148,0.797,0.202,0.14,0.315,0.863,1.4,0.485
COc1ccc([Si](C)(C)[C@@H]2[C@@H](CCO)O[C@]3(C(=O)N(Cc4ccccc4)c4ccc(N5C(=O)c6cccc7cccc5c67)cc43)[C@H]2C)cc1,-0.432,-4.17,-0.558,0.991,0.836,-0.251,-0.237,0.2,-0.697,0.0366
O=C1O[C@@H](c2ccccc2)[C@@H](c2ccccc2)N2[C@@H](c3ccc(OCCO)cc3)[C@]3(C(=O)Nc4ccc(C#CC5=CCCCC5)cc43)[C@@H](C(=O)NC[C@H](O)c3ccccc3)[C@H]12,0.97,-2.54,0.665,1.25,0.7,-0.042,-0.398,1.74,1.12,0.608
C=CCOC(=O)[C@@]1(Cc2ccccc2)C[C@H]2CO[C@H](c3ccc(OC)cc3)N2C1=O,0.206,-0.938,0.283,-0.388,-0.659,-0.0846,-0.0035,-0.118,0.574,0.352
C=CCC(OC(C)=O)[C@@H]1[C@@H](N(Cc2cccc3ccccc23)C(=O)Cc2ccc(OC)cc2)c2cc(OCCCO)ccc2N1C(=O)c1ccc(-c2ccccc2)cc1 (stereo not given in full),-0.446,0.321,-0.279,-0.228,0.726,-0.157,-0.156,0.546,0.435,0.28
CCCCCN1CC=CC23O[C@@H]4/C=C\CCCOC(=O)C4[C@H]2C(=O)N(C(C)CO)[C@@H]3C1=O (stereo not given in full),-0.141,-0.646,-1.67,-0.452,-0.254,-0.203,-0.181,-0.0057,-0.111,2.97
Cc1ccccc1C(O)C1C=CC2C(=O)NC(=O)C2N1Nc1ccccn1 (stereo not given),-0.439,0.331,0.263,-0.285,-0.206,-0.221,-0.349,-0.0682,0.692,0.173
COc1cccc(C)c1NC(=O)O[C@H]1[C@H](OC(=O)Nc2ccc3c(c2)OCO3)[C@@H](OC(=O)Nc2ccc3c(c2)OCO3)[C@@H](OC)O[C@@H]1CO,1.42,0.658,0.794,0.108,-1.04,0.0973,0.149,-0.0899,1.5,0.869
CC1CC/C=C\[C@H]2OC34C=CCN(C(C)C)C(=O)[C@H]3N(CCO)C(=O)[C@@H]4C2C(=O)O1 (stereo not given in full),-0.21,-0.566,-1.6,-0.377,0.0947,-0.202,0.0062,-0.0926,-0.241,-1.22
CCOC(=O)C1=CC[C@@H](c2ccccc2F)N(S(=O)(=O)c2ccc(C)cc2)[C@H]1c1ccccc1,1.34,-1.43,0.364,0.509,-0.355,-0.0924,-0.0866,-0.473,0.292,0.42
COc1ccc([Si](C)(C)[C@@H]2[C@@H](CC(=O)N3Cc4ccccc4C[C@H]3CO)O[C@]3(C(=O)N(Cc4ccc(N5C(=O)c6cccc7cccc5c67)cc4)c4ccccc43)[C@H]2C)cc1,1.35,-3.96,0.987,0.318,-0.512,-0.0585,0.0952,0.251,1.04,0.964
COCCOC(=O)N1C(=O)[C@@]2(c3cc(C#CC4(O)CCCCCC4)ccc31)[C@H](C(=O)Nc1nc3ccccc3s1)[C@H]1C(=O)O[C@H](c3ccccc3)[C@H](c3ccccc3)N1[C@@H]2c1ccc(O)cc1,1.37,-0.895,1,1.29,0.102,-0.18,-0.0849,-0.188,0.286,1.1
CCCCCN1CC=CC23O[C@@H]4C=CCCOC(=O)C4[C@H]2C(=O)N(CCCCCCO)[C@@H]3C1=O (stereo not given in full),0.521,0.525,-0.287,-0.711,-0.533,-0.168,-0.0769,-0.316,0.564,-0.675
CCCN1C(=O)[C@]2(Cc3ccccc31)N=C(c1ccc(OCCCO)cc1)O[C@@H]2c1ccccc1,1.42,-3.29,-0.148,1.98,-0.317,0.0427,1.17,0.401,0.414,1.28
CCCCC(=C=CC[C@H](O)c1ccc(OCCO)cc1)CCO,0.656,-1.1,-0.917,-0.333,-0.404,-0.124,-0.154,-0.0007,0.92,-0.322
[N-]=[N+]=Nc1ccccc1[C@@H]1OC(c2ccc(OCCCO)cc2)=N[C@]1(Cc1ccccc1)C(=O)N1CCCCC1,1.46,-2.57,0.0418,1.43,0.748,0.0484,0.337,1.37,1.57,1.25
CC(C)[Si](C#CCCCC#N)(O[C@H](c1ccccc1)c1cn(Cc2ccccc2)nn1)C(C)C,0.157,-0.147,-0.0465,-0.321,-0.458,-0.252,0.0469,0.111,0.439,-0.199
[N-]=[N+]=Nc1ccccc1C[C@]1(C(=O)N2CCOCC2)COC(c2ccc(OCCCO)cc2)=N1,1.41,-1.72,-0.253,0.201,-0.554,0.0317,0.14,-0.527,1.08,0.664

SMILES,composite z-score [1],z-score [2],composite z-score [3],composite z-score [4],composite z-score [5],composite z-score [6],composite z-score [7],composite z-score [8],composite z-score [9],composite z-score [10]
CCCCC(O)C1C=CC2C(=O)N(C)C(=O)C2N1N(c1ccccc1)c1ccccc1 (stereo not given),0.447,-0.991,0.186,2.06,0.766,-0.0161,0.393,1.53,1.41,1.8
CN(C)c1ccc(C(O)C2C=CC3C(=O)NC(=O)C3N2Nc2ccccn2)cc1 (stereo not given),1.34,-0.125,0.883,-0.365,-0.733,-0.13,-0.154,0.213,-0.269,0.162
C=C(/C(=C/C[C@H](OC(C)=O)c1ccc(CO)o1)c1cnc2ccccc2c1)C(C)C,1.43,-2.23,0.552,1.4,-0.24,-0.0643,0.149,0.33,1.07,2.15
CCCCCCc1nc(Cc2cc(OC)c(OC)c(OC)c2)cc2c1[Si](C(C)C)(C(C)C)OC2,-0.457,-1.96,0.186,-0.112,-0.302,-0.0462,-0.214,-0.174,-0.136,-0.0869
COc1ccc([Si](C)(C)[C@H]2[C@H](CC(=O)N3CCC[C@H]3CO)O[C@@]3(C(=O)N(Cc4ccc(N5CCOC5=O)cc4)c4ccccc43)[C@@H]2C)cc1,1.37,-2.52,0.75,0.655,0.0967,0.0194,-0.223,-0.172,0.833,1.08
CCOC(=O)C[C@H]1[C@H](OC(=O)Cc2ccc3c(c2)OCO3)[C@@H](NC(=O)C2CCCCC2)c2cc(OCCCO)ccc2N1C(=O)c1ccccc1,0.232,-0.509,-0.684,0.379,0.389,-0.1,-0.147,-0.272,0.653,0.262
O=C(O)[C@@H]1C[C@@H]2C(=O)N3CCC[C@H]3C(=O)N2[C@@H]1c1ccc(O)cc1,1.05,3.97,0.48,0.271,0.204,-0.0701,-0.0289,-0.226,0.343,0.964
COC(=O)[C@]1(CCS(=O)(=O)c2ccccc2)N=C(c2ccc(OCCCO)cc2)O[C@@H]1c1ccccc1N=[N+]=[N-],-0.0608,-2.55,0.744,1.73,0.785,0.0655,0.232,0.897,0.815,2.06
COC(=O)[C@@H]1N=C(c2ccc(OCCCO)cc2)O[C@@H]1c1ccccc1,-1.38,-1.94,-1.55,-0.494,-0.294,-0.152,-0.0709,-0.59,-0.992,-0.213
C=C[C@@H](OC)[C@H](OC(=O)Nc1ccc(OC)cc1)c1ccc(O)c(F)c1,0.392,0.859,-0.227,-1.84,-1.47,-0.208,0.0796,-0.834,0.302,-0.839
O=C1O[C@H](c2ccccc2)[C@H](c2ccccc2)N2[C@H]1[C@@H](C(=O)O)[C@]1(C(=O)Nc3ccc(C#CCCO)cc31)[C@H]2c1ccccc1OCCO,1.24,-0.488,-0.587,0.4,0.0772,-0.139,0.0141,-0.539,0.182,0.649
C=CC[C@@]1(C(=O)NCCCOC)N=C(c2ccc(OCCCO)cc2)O[C@@H]1c1ccccc1N=[N+]=[N-],1.44,-1.09,-0.553,0.968,-0.105,-0.0519,0.0639,0.291,0.905,0.767
CCCNC(=O)[C@@H]1c2ccccc2C(=O)N(Cc2ccc(OC(F)(F)F)cc2)[C@H]1c1ccc(CO)cc1,0.957,-0.808,-0.144,0.222,0.237,0.0077,0.292,0.0303,0.448,0.102
COc1ccc([Si](C)(C)[C@H]2[C@H](CC(=O)N3Cc4ccccc4C[C@H]3CO)O[C@@]3(C(=O)N(Cc4ccc(N5CCOC5=O)cc4)c4ccccc43)[C@@H]2C)cc1,0.559,-4.15,0.843,-0.766,-0.665,-0.0944,-0.0769,-0.267,0.612,1.22
COCCOC(=O)N1C(=O)[C@@]2(c3cc(C#CC4=CCCCC4)ccc31)[C@H](c1ccccc1OCCO)N1[C@H](c3ccccc3)[C@H](c3ccccc3)OC(=O)[C@H]1[C@@H]2C(=O)N1CCN(c2ncccn2)CC1,1.28,-2.1,0.718,0.501,0.466,-0.206,0.0048,-0.404,0.0174,0.511
COc1cc(C(O)C2C=CC3C(=O)N(C)C(=O)C3N2Nc2ccccc2)cc(OC)c1OC (stereo not given),0.1,0.461,-0.129,1.8,0.661,0.233,0.0725,2.22,1.3,0.469
Cc1ccc(S[C@]2(C(=O)NCCN3CCOCC3)CC(=O)N(Cc3ccccc3Cl)[C@@H]2c2ccc(CO)cc2I)cc1,0.772,-1.25,-1.45,0.0002,0.154,0.522,0.464,2.2,2.35,-0.903
